BAZ2B inh: qHTS Assay for Inhibitors of BAZ2B; Potency, µM (titrated, usually from 114 µM), most hits filed as inhibitors; actives 4.4% (n = 360,000); AlphaScreen BAZ2B-H3K14Ac peptide displacement; Bromodomain adjacent to zinc finger domain protein 2B (Homo sapiens), Q9UIF8; AID 504333, 2011; further: nearly all actives have a fitted effect of over 60% in size
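BAZ2B (50 nM) with biotin-H3(5-23)K14Ac peptide (50 nM) in PBS pH 7.4, 0.01% Tween-20, preformed 30 min, then compound 30 min at room temperature; top concentration 110uM. AlphaScreen streptavidin donor/nickel chelate acceptor beads (10 ug/mL final), 20 min dark, signal read.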
L3MBTL1 inh: qHTS Assay for the Inhibitors of L3MBTL1. AlphaScreen L3MBTL1–H3K9me1 peptide binding. Potency, µM (series often up to 57.1 µM), actives largely listed as inhibitors. actives 0.66% (n = 230,000); further: nearly all actives have a fitted effect of over 60% in size
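Read-out is AlphaScreen signal from streptavidin donor and nickel chelate acceptor beads (10 ug/mL final each) bridging L3MBTL1 (50 nM) and biotinylated K9-monomethylated H3(1-15) peptide (75 nM), after 30 min compound exposure at room temperature.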
G9a block: qHTS Assay for Inhibitors of Histone Lysine Methyltransferase G9a; Histone-lysine N-methyltransferase EHMT2 (Homo sapiens), Q96KQ7; G9a H3K9 monomethylation, AlphaScreen, 2 h; Potency, µM (top dose mostly 102 µM), hits mostly inhibitors; actives 8.8% (n = 350,000); further: nearly all actives have a fitted effect of over 75% in size
Target sequence (Q96KQ7 913-1193 limits assumed): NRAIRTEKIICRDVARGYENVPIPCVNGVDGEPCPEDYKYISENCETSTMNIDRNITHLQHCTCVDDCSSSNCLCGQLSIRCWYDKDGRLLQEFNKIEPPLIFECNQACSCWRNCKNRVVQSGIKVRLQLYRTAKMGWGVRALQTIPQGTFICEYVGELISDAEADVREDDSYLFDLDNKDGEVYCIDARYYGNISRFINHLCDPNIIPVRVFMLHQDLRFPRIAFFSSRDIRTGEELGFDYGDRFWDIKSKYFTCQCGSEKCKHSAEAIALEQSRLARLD
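Signal arises when biotinylated H3K9 peptide, once monomethylated, bridges streptavidin donor and antibody-captured acceptor beads. Enzyme at 20 nM was preincubated 15 min with test compounds; peptide 500 nM and SAM 20 uM then reacted for 2 h.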
HP1b chromo inh: HTS for Inhibitors of HP1-beta Chromodomain Interactions with Methylated Histone Tails; Potency, µM (titrated, usually from 114 µM), actives largely listed as inhibitors; Chromobox protein homolog 1 (Homo sapiens), P83916; AlphaScreen HP1-beta / biotin-H3K9me3 peptide binding; actives 0.56% (n = 390,000); further: nearly all actives have a fitted effect of over 70% in size
Target sequence (P83916 whole entry, looked up): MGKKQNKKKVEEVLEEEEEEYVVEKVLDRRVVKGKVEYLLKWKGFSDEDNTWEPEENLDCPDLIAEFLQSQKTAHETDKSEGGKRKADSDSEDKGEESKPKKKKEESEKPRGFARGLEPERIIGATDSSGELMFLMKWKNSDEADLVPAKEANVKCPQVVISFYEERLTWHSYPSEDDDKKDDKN
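AlphaScreen: HP1-beta (50 nM) preformed 30 min with biotin-H3(1-18)K9me3 peptide (50 nM) in PBS pH 7.4, 0.01% Tween-20. Compound added for 30 min at RT, then streptavidin donor/nickel chelate acceptor beads (10 ug/mL) for 30 min.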
Sfp inh: qHTS Assay for Inhibitors of Bacillus subtilis Sfp phosphopantetheinyl transferase (PPTase). 4'-phosphopantetheinyl transferase ffp (Bacillus subtilis), Q9F4F7. Biochemical Sfp PPTase activity, qHTS. Potency, µM, most hits filed as inhibitors. actives 3.5% (n = 310,000). AID 1490, 2009;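 further: the enzyme is Sfp with the accession as filed and its product quenches rhodamine fluorescence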
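Fluorescence-quenching assay with 15 nM Sfp, 5 uM rhodamine-CoA and 12.5 uM BHQ-2-labelled ybbR peptide in pH 7.6 Hepes/MgCl2 buffer. Enzyme was pre-incubated with compound for 15 min at room temperature. Rate was taken from the 30-min fluorescence change (525/598 nm).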
JMJD2A Tudor: qHTS Assay for Inhibitors of JMJD2A-Tudor Domain; actives 4.4% (n = 390,000); AlphaScreen JMJD2A-Tudor / H3K4me3 peptide binding; Lysine-specific demethylase 4A (Homo sapiens), O75164; AID 504339, 2011; Potency, µM (highest dose often 114 µM), usual class: inhibitors; further: nearly all actives have a fitted effect of over 50% in size
Large screens that a line does not name were inactive; ! = not active in a repeat. Hits are enriched below; roughly 12% of the tested compounds scored in any of these assays. The call rests on the fitted dose curve; in most records, active means well fitted curve in the direction sought with a large enough effect; inconclusive means small, poorly fitted or top-dose-only effect, or another doubt; inactive means no such curve, though single readings can be large; an effect the other way counts as inactive or inconclusive.

Cc1nn(CCC(=O)Nc2cc(F)ccc2F)c(=O)c2nn(-c3ccccc3)c(C)c12	none (no result: L3MBTL1 inh, Sfp inh)
O=C(C1CC(c2ccccc2O)=NO1)N1CCCCC1 (stereo not drawn)	BAZ2B inh inconclusive, G9a block inconclusive, JMJD2A Tudor 89µM (no result: L3MBTL1 inh)
CC1CCN(c2c(NCC3CCC(C(=O)NCCCc4ccccc4)CC3)c(=O)c2=O)CC1 (stereo not drawn)	none (no result: L3MBTL1 inh)
Nc1ccc(C(=O)Nc2nc3ccccc3s2)cc1	none
CCc1cccc(C)c1Nc1nn2c(=O)c3ccccc3nc2s1	G9a block 7.08µM, HP1b chromo inh inconclusive (no result: L3MBTL1 inh, Sfp inh)
CCOC(=O)c1c(NC(=O)Cc2cccs2)sc(C(=O)NC2CCCC2)c1C	none
CC(C)NC(=O)N(C)C[C@H]1Oc2ccc(NS(=O)(=O)c3cn(C)cn3)cc2C(=O)N([C@H](C)CO)C[C@@H]1C	JMJD2A Tudor 39.8µM (no result: BAZ2B inh, G9a block, Sfp inh)
Cc1ccc(N2C(=O)CC(Sc3ccccc3C(=O)O)C2=O)cc1 (stereo not drawn)	G9a block inconclusive, Sfp inh inconclusive, JMJD2A Tudor inconclusive
COC(=O)C(C(C)=O)C1=C/C(=N\S(=O)(=O)c2ccc(C)cc2)c2ccccc2C1=O (stereo not drawn)	G9a block 45µM, Sfp inh inconclusive (no result: L3MBTL1 inh)
O=C(Nc1nc(=O)c2ccccc2s1)c1ccc(F)cc1	BAZ2B inh inconclusive, G9a block 1.8µM, Sfp inh 56µM, JMJD2A Tudor inconclusive
C#CCOCCOCCOCCNc1nc(N2CCN(C(=O)CCCCCCCCCCNC(=O)[C@H]([C@@H](C)CC)n3cc(CCCCN=C(N)N)nn3)CC2)nc(N2CCN(C(=O)CCCCCCCCCCNC(=O)[C@H](CCCCN)n3cc(C)nn3)CC2)n1	BAZ2B inh 50µM, HP1b chromo inh 35µM, JMJD2A Tudor 22µM (no result: Sfp inh)
CC1=C(/C=C/C(C)=C/C=C/C(C)=C\CO)C(C)(C)CCC1	G9a block 25.1µM (no result: BAZ2B inh, L3MBTL1 inh, HP1b chromo inh, JMJD2A Tudor)
COc1cc(S(=O)(=O)Nc2ccc3cn[nH]c3c2)ccc1Cl	G9a block inconclusive (no result: L3MBTL1 inh)
O=C(NCCc1ccccc1)C1CCC(=O)N(Cc2ccc(Cl)cc2)C1 (stereo not drawn)	none (no result: L3MBTL1 inh)
Cc1ccc(NC(=O)C(=O)NCC(c2cccnc2)N2CCN(Cc3ccccc3)CC2)cc1Cl (stereo not drawn)	none (no result: L3MBTL1 inh, Sfp inh)
CO/N=C\Cc1oc(=O)c(NC(=O)c2ccccc2)cc1C(=O)OC	G9a block 32µM (no result: L3MBTL1 inh)
COc1ccccc1CCn1c(=O)c(-c2ccc(Cl)cc2)nc2cncnc21	none (no result: BAZ2B inh, L3MBTL1 inh, HP1b chromo inh, JMJD2A Tudor)
CCOC(=O)CNC(=O)CSc1nc2sc(C)c(C)c2c(=O)n1C	G9a block 45µM
Cc1ccccc1N1CCN(S(=O)(=O)CC23CCC(CC2NC(=O)C(N)CCS(C)(=O)=O)C3(C)C)CC1 (stereo not drawn)	none (no result: BAZ2B inh, L3MBTL1 inh, G9a block, HP1b chromo inh, JMJD2A Tudor)
CCN1CCN(Cc2ccc(NC(=O)c3cc(NC(=O)c4ccno4)cc(OC)c3)cc2C(F)(F)F)CC1	JMJD2A Tudor inconclusive (no result: L3MBTL1 inh)
CCN(CC)c1ccc(NC(=O)CCc2nc3cccnc3n2Cc2cccs2)c(C)c1	BAZ2B inh inconclusive, G9a block 8.9µM, JMJD2A Tudor 20µM (no result: L3MBTL1 inh, Sfp inh)
Cc1ccc(C(=O)CC(C(=O)O)n2cccn2)cc1 (stereo not drawn)	G9a block 50µM
C(=NN=C1c2ccccc2-c2ccccc21)c1ccc2c(c1)OCO2	HP1b chromo inh 50µM, JMJD2A Tudor 20µM (no result: BAZ2B inh, L3MBTL1 inh, G9a block, Sfp inh)
CC(C)(C)C1CCC(OCC(O)CN2CCN(c3ccccn3)CC2)CC1 (stereo not drawn)	BAZ2B inh inconclusive, G9a block 32µM, JMJD2A Tudor inconclusive
O=c1[nH]c(CN2CCc3ccccc32)nc2scc(-c3cccs3)c12	G9a block 18µM
CCOc1cc(-c2nc(C)c(C(C)=O)n2O)ccc1OCC(=O)Nc1cccc(C)c1	G9a block 50.1µM, Sfp inh inconclusive
CCOc1ccc(-n2c(SCc3cc(=O)oc4cc(C)ccc34)nnc2-c2cccnc2)cc1	none
COCCCNC(=O)c1ccc2c(=O)n(CC3CCCO3)c(=S)[nH]c2c1 (stereo not drawn)	BAZ2B inh inconclusive, JMJD2A Tudor 20µM
CCCC(=O)N(Cc1cc(=O)[nH]c2ccccc12)c1cccc(C)c1	G9a block 28µM, JMJD2A Tudor inconclusive (no result: L3MBTL1 inh)
O=C(CSc1nncn1-c1cccnc1)Nc1cccc(C(F)(F)F)c1	none (no result: L3MBTL1 inh)
COc1ccc(NC(=O)Nc2ccc(CC(=O)O)cc2)cc1	none
CSCc1ccc(C(=O)N2CCC(CCC(=O)N(C)Cc3ccccc3)CC2)o1	Sfp inh 50µM (no result: L3MBTL1 inh)
Cc1ncc(CO)c(/C=N/NC(=O)c2cc3c(s2)CCCC3)c1O	BAZ2B inh 50µM, L3MBTL1 inh inconclusive, JMJD2A Tudor 56µM
CC12CCC(c3n[nH]c(=S)nc31)C2(C)C (stereo not drawn)	G9a block 8.91µM, Sfp inh inconclusive, JMJD2A Tudor 20µM
CCc1ccc2c(c1)cc(C)c1nnc(SCC(=O)Nc3cc(OC)c(OC)cc3C(=O)O)n12	JMJD2A Tudor inconclusive
COc1cccc(N(CC(=O)NC2CCCCC2)C(=O)CCC(=O)Nc2nccs2)c1	JMJD2A Tudor inconclusive (no result: L3MBTL1 inh)
CC(C)c1ccc(NC(c2nnc(-c3ccccc3)o2)c2ccc(F)cc2Cl)cc1 (stereo not drawn)	none (no result: L3MBTL1 inh, Sfp inh)
CCn1cc(C(=O)O)c(=O)c2cc(F)c(N3CCN(C(=S)NC(=O)c4ccc(F)c(F)c4)CC3)cc21	G9a block 50.1µM
C=CCNc1nc(N)c(C(=O)Nc2cc(C)on2)s1	G9a block inconclusive, Sfp inh inconclusive, JMJD2A Tudor inconclusive
Nn1c(SCC(=O)Nc2ccc3c(c2)OCCO3)nnc1-c1cccnc1	none (no result: L3MBTL1 inh)
COC(=O)c1nn(-c2ccc(OC)cc2)c(=O)cc1Sc1ccc(C)cc1	none
Cc1nc(SCC(=O)Nc2c(C)n(C)n(-c3ccccc3)c2=O)c(C#N)c(C)c1C	none (no result: Sfp inh)
COc1cc(OC)c(NC2=C(c3ccc(C(F)(F)F)cc3)C(=O)c3ccccc32)cc1Cl	BAZ2B inh inconclusive, G9a block inconclusive, HP1b chromo inh inconclusive, JMJD2A Tudor 20µM (no result: L3MBTL1 inh, Sfp inh)
Cc1cccc(C)c1NC(=S)Nc1ccc(F)cc1	none
COc1cccc(C(=O)Nc2cccc(-c3cn4ccsc4n3)c2)c1OC	BAZ2B inh inconclusive (no result: L3MBTL1 inh, Sfp inh)
